The values that follow come from PubChem BioAssay (Tox21).

Records with an inconclusive call do not appear. More than one record can exist for a structure, and the calls need not agree. Calls of active or inactive are those of the source. Unless noted, the call rests on the fitted dose curve; in most records, active means well fitted curve in the direction sought with a large enough effect in the repeat runs; inconclusive means weak or mixed curves; inactive means no such curve, though single readings can be large; an effect the other way counts as inactive or inconclusive.

A short description of assay [1]: qHTS assay to identify small molecule agonists of the sonic hedgehog signaling (Shh) pathway (AID 1259368; calls by dose curve;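 further: NIH/3T3-derived 3T3Gli1-Luc cells carrying a stable Gli1-driven firefly luciferase reporter; series mostly up to about 92 µM; nearly all actives have a fitted effect of over 15% in size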). In a few lines: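 Luminescence was read after 30 min at room temperature with luciferase reagent. Before that, 3T3Gli1-Luc cells (NIH/3T3 clone, stable Gli1-Luc reporter; 2,000/well) were exposed to compounds for 24 hr at 37C, 5% CO2, compounds being added 4 hr post-plating.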

Assay [2] has as its target Estrogen receptor beta (Homo sapiens) (UniProt Q92731). Description: qHTS assay to identify small molecule agonists of the estrogen receptor beta (ER-beta) signaling pathway (AID 1259377; active means well fitted activation curve with a large enough effect in the signal ratio in the repeat runs, not every such curve was filed as active; the % refers to the signal ratio). In a few lines: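 A UAS-controlled beta-lactamase reporter in ER-beta-UAS-bla HEK293T cells reports receptor activation. Compounds act for 16 hr at 37C in 2% charcoal-stripped serum, and a FRET substrate is read by fluorescence after 2 hours.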

For assay [3] the target is unchanged. Description: qHTS assay to identify small molecule antagonists of the estrogen receptor beta (ER-beta) signaling pathway (AID 1259378; active means well fitted inhibition curve with a large enough effect in the signal ratio in the repeat runs, not every such curve was filed as active; the % refers to the signal ratio). Summed up: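 ER-beta-UAS-bla HEK293T cells in 2% charcoal-stripped FBS medium treated with compound plus 1nM final 17-beta-estradiol for 16 hr at 37C. Beta-lactamase reporter read by FRET substrate fluorescence after 2 hours at room temperature.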

Assay [4] can be described thus: qHTS assay to identify small molecule agonists of the estrogen receptor beta (ER-beta) signaling pathway - cell viability counter screen (AID 1259380). Further: nearly all actives have a fitted effect of over 30% in size. Further: potency means the concentration at half of the fitted maximal effect. In a few lines:
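Cell viability counter screen: CellTiter-Glo luminescence (30 min, room temperature) measured in the same wells as the beta-lactamase readout, after 16 hr compound exposure at 37C of ER-beta-bla HEK293T cells in 2% charcoal-stripped FBS medium.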

Assay [5] concerns the target Androgen receptor (Homo sapiens) (UniProt P10275). Briefly: qHTS assay to identify small molecule agonists of the androgen receptor (AR) signaling pathway in the presence of an antagonist (AID 1259381; calls by dose curve; further: nearly all actives have a fitted effect of over 15% in size). Summed up: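 Agonist-mode confirmation run against 3.0 uM final nilutamide: compounds titrated at 15 concentrations onto MDA-kb2 MMTV-luciferase reporter cells. Luminescence measured with ONE-Glo following 16 hr incubation, 37C, 0% CO2.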

Assay [6] can be described thus: qHTS assay to identify small molecule antagonists of the estrogen receptor beta (ER-beta) signaling pathway - cell viability counter screen (AID 1259382). Further: nearly all actives have a fitted effect of over 55% in size. Further: potency means the concentration at half of the fitted maximal effect. In a few lines: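 Cytotoxicity was measured in the same wells by CellTiter-Glo luminescence after 30 min at room temperature. Cells were ER-beta-bla HEK293T in charcoal-stripped serum, given compound together with 1 nM E2 and incubated 16 h at 37C.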

In assay [7] the target is Estrogen receptor (Homo sapiens) (UniProt P03372). Description: qHTS assay to identify small molecule agonists of the estrogen receptor alpha (ER-alpha) signaling pathway in the presence of an antagonist (AID 1259383; calls by dose curve; further: top concentration of the series differs between compounds; nearly all actives have a fitted effect of over 15% in size). In a few lines:
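Agonist-mode confirmation run in the presence of 10.0nM (final) ICI-182,780 antagonist. The reporter was ERE-driven luciferase in VM7Luc4E2 cells, grown in charcoal-stripped serum. Cells were exposed to 15-concentration compound series for 22hr, then ONE-Glo luminescence was read.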

Assay [8] can be described thus: qHTS assay to identify small molecule agonists or antagonists of the thyroid stimulating hormone receptor (TSHR) signaling pathway - wild type cell line counter screen (AID 1259384; calls by dose curve). Summed up: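 Wild-type Hek293 cells, 800/well, 18 h at 37C, then compound with Ro20-1724 for 30 min RT. cAMP by HTRF (cAMP-d2/anti-cAMP cryptate), 1 h RT, fluorescence read. 15 concentrations, triplicates.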

In assay [9] the target is Thyrotropin receptor (Homo sapiens) (UniProt P16473). Briefly: qHTS assay to identify small molecule antagonists of the thyroid stimulating hormone receptor (TSHR) signaling pathway (AID 1259385; calls by dose curve; further: nearly all actives have a fitted effect of over 20% in size). Summed up: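 TSHR-HEK293 cells (800/well) plated 18 h, then compounds with Ro20-1724 and TSH at 1.5 ng/mL final, 30 min at room temperature. cAMP quantified by HTRF (cAMP-d2/anti-cAMP-cryptate, 1 h); 15 concentrations in triplicate.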
Thyrotropin receptor (Homo sapiens), sequence (P16473 whole entry, looked up): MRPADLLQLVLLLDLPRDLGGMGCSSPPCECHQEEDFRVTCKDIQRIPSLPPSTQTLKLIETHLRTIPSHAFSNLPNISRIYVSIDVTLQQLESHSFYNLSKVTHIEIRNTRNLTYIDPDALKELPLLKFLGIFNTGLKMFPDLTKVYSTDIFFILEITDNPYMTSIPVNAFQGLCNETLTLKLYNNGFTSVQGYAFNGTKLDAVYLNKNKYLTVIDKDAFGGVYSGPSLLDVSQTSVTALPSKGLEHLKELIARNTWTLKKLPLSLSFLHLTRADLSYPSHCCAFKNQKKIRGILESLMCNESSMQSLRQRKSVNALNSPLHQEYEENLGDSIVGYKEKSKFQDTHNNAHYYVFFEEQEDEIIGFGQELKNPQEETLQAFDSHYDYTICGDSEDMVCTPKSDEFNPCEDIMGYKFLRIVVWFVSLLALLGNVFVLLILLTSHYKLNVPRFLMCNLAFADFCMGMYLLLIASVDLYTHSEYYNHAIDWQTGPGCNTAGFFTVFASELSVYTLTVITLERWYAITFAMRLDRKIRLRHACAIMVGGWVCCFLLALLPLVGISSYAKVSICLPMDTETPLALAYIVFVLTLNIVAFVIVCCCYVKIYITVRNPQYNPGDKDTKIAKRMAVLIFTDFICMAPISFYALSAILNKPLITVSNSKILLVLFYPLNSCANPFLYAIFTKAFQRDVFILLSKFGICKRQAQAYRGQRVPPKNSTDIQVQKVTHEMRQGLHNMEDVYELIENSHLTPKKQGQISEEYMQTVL

Assay [10] can be described thus: qHTS assay to identify small molecule agonists of the estrogen receptor alpha (ER-alpha) signaling pathway in the presence of an antagonist - cell viability counter screen (AID 1259386). Further: nearly all actives have a fitted effect of over 30% in size. Further: potency means the concentration at half of the fitted maximal effect. Summed up: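 Compounds tested at 15 concentrations for 22 h at 37C alongside 10.0nM (final) ICI-182,780 antagonist, in VM7Luc4E2 cells grown in phenol red-free, charcoal-stripped medium. Viability read by CellTiter-Fluor fluorescence after 1 h reagent incubation.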

Assay [11] addresses Progesterone receptor (Homo sapiens) (UniProt P06401). Description: qHTS assay to identify small molecule agonists of the progesterone receptor (PR) signaling pathway (AID 1346784; calls by dose curve; further: nearly all actives have a fitted effect of over 30% in size). In a few lines: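 Agonist mode, quantitative HTS format in a HEK 293T line expressing a UAS-controlled beta-lactamase reporter; 16 hr compound exposure at 37C in 2% charcoal-stripped FBS, then LiveBLAzer B/G FRET fluorescence.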

The target is the same in assay [12]. Briefly: qHTS assay to identify small molecule antagonists of the progesterone receptor (PR) signaling pathway (AID 1346795; active means well fitted inhibition curve with a large enough effect in the signal ratio in the repeat runs, not every such curve was filed as active; the % refers to the signal ratio). Summed up: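 HEK293T PR-UAS-bla reporter cells in charcoal-stripped serum (2%) received compound after a 6 hr settling period, followed by R5020 agonist at 1 nM final; 16 hr incubation preceded the FRET substrate step and fluorescence measurement.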

The nature of assay [13]: qHTS assay to identify small molecule antagonists of the progesterone receptor (PR) signaling pathway - cell viability counter screen (AID 1346798). Further: nearly all actives have a fitted effect of over 50% in size. Further: potency means the concentration at half of the fitted maximal effect. Summed up:
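Same-well multiplex: after 16 hr at 37C with compound and R5020 stimulation, HEK293T cells carrying a UAS-bla reporter received LiveBLAzer substrate (2 hr RT), then CellTiter-Glo (30 min RT) for luminescent viability.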

Assay [14] in a line: qHTS assay to identify small molecule agonists of the progesterone receptor (PR) signaling pathway - cell viability counter screen (AID 1346799; calls by dose curve; further: nearly all actives have a fitted effect of over 45% in size; further: potency means the concentration at half of the fitted maximal effect). Summed up:
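Counter screen for cytotoxicity: compound-treated PR-UAS-bla HEK293T cells (16 hr, 37C, 5% CO2) were assayed with CellTiter-Glo, luminescence measured after 30 min at room temperature.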

Assay [15] can be described thus: qHTS assay to identify small molecule antagonists of the TGF-beta/Smad signaling pathway - cell viability counter screen (AID 1346824). Further: nearly all actives have a fitted effect of over 50% in size. Summed up: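 SBE-bla HEK 293T cells, incubated overnight, then compound plus 0.25 ng/mL TGF-beta1 (stock added) for 5 hr at 37 C. Viability was read in the same wells by CellTiter-Glo luminescence after 30 min at room temperature.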

Assay [16] can be described thus: qHTS assay to identify small molecule agonists of the TGF-beta/Smad signaling pathway - cell viability counter screen (AID 1346829). Further: top concentration of the series differs between compounds; nearly all actives have a fitted effect of over 45% in size. Summed up: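 CellTiter-Glo luminescence readout; SBE-bla HEK 293T cells, overnight plating, compound 5 hr at 37 C/5% CO2, then bla substrate 2 hr RT, then CellTiter-Glo 30 min RT.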
A short description of assay [17]: qHTS assay to identify small molecule agonists of the TGF-beta/Smad signaling pathway (AID 1346859; active means well fitted activation curve with a large enough effect in the signal ratio in the repeat runs, not every such curve was filed as active; the % refers to the signal ratio; further: series mostly up to about 77 µM). In a few lines: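 Smad-responsive beta-lactamase reporter cells (HEK 293T) received compounds from DMSO stocks after overnight attachment, were incubated 5 hr, then treated 2 hr with FRET substrate before dual-emission fluorescence measurement (405 nm excitation).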

The target of assay [18] is Thyrotropin-releasing hormone receptor (Homo sapiens) (UniProt P34981). Briefly: qHTS assay to identify small molecule antagonists of the thyrotropin-releasing hormone receptor (TRHR) signaling pathway (AID 1346877; active means well fitted inhibition curve with a large enough effect in the repeat runs, not every such curve was filed as active; further: series mostly up to about 51 µM). In a few lines: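 Antagonist mode: after a 5 min room-temperature compound exposure, cells were stimulated with 1 nM (final) TRH. Dye-loaded TRHR-HEK293 cells were used, and calcium-dependent fluorescence was followed for 3 min, with 15-point titrations run in triplicate.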
Thyrotropin-releasing hormone receptor (Homo sapiens), sequence (P34981 whole entry, looked up): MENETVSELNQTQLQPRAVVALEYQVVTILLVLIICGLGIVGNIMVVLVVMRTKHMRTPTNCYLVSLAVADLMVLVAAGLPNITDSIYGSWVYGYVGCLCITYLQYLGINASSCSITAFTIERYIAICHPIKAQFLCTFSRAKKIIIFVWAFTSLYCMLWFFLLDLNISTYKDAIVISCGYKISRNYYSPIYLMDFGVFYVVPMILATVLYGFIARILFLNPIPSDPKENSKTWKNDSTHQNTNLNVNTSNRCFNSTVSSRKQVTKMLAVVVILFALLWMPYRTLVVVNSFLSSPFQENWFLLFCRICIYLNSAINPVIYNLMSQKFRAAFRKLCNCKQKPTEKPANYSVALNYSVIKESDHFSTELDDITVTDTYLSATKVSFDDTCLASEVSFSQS

Assay [19] can be described thus: qHTS assay to identify small molecule agonists of the androgen receptor (AR) signaling pathway in the presence of an antagonist - cell viability counter screen (AID 1259379).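 Further: MDA-kb2 human breast cancer cells carrying an MMTV luciferase reporter; series mostly up to about 92 µM; nearly all actives have a fitted effect of over 25% in size.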 Summed up:
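Cytotoxicity counter-screen run in the same wells as the nilutamide-challenged (3.0 µM final) AR agonist assay in MDA-kb2 cells. Compounds tested at 15 concentrations for 16 h, 37 °C without CO2; CellTiter-Fluor fluorescence read.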

Androgen receptor (Homo sapiens), sequence (P10275 whole entry, looked up): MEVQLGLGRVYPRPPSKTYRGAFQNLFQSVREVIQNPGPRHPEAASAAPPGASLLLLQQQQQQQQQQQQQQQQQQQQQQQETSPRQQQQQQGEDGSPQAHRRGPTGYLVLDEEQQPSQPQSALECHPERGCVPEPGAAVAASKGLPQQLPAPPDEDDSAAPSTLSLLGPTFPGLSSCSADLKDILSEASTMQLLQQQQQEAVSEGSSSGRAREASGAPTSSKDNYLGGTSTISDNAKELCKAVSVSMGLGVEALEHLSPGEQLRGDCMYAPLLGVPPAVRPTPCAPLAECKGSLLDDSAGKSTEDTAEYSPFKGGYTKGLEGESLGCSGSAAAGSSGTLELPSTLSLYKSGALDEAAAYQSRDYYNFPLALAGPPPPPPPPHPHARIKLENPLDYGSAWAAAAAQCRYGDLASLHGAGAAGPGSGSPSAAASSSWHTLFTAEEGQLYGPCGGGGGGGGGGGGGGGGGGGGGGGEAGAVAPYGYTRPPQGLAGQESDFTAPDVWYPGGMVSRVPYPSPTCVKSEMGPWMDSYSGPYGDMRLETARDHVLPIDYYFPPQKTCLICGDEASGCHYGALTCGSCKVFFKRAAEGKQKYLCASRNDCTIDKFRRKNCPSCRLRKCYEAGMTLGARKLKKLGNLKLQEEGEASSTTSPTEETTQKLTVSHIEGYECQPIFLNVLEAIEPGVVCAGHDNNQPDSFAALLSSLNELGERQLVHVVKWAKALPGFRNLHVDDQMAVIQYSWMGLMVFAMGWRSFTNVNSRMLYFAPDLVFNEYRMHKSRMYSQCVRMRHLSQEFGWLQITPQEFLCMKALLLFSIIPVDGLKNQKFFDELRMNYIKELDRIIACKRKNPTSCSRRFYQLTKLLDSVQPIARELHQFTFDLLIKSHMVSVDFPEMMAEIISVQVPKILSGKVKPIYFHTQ
Estrogen receptor beta (Homo sapiens), sequence (Q92731 whole entry, looked up): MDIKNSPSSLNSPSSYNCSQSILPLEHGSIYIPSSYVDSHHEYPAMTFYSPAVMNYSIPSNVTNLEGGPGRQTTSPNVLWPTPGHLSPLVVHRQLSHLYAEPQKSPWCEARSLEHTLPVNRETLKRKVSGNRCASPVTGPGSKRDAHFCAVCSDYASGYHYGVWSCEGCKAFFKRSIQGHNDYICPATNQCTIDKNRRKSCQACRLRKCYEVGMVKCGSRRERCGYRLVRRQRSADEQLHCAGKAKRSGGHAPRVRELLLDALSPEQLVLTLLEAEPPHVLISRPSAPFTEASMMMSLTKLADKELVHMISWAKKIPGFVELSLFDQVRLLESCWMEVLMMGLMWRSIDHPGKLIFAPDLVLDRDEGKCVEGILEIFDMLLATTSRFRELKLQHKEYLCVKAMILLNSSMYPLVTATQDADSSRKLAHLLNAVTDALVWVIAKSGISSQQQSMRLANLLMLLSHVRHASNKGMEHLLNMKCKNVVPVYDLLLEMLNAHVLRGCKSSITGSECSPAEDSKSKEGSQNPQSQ
Progesterone receptor (Homo sapiens), sequence (P06401 whole entry, looked up): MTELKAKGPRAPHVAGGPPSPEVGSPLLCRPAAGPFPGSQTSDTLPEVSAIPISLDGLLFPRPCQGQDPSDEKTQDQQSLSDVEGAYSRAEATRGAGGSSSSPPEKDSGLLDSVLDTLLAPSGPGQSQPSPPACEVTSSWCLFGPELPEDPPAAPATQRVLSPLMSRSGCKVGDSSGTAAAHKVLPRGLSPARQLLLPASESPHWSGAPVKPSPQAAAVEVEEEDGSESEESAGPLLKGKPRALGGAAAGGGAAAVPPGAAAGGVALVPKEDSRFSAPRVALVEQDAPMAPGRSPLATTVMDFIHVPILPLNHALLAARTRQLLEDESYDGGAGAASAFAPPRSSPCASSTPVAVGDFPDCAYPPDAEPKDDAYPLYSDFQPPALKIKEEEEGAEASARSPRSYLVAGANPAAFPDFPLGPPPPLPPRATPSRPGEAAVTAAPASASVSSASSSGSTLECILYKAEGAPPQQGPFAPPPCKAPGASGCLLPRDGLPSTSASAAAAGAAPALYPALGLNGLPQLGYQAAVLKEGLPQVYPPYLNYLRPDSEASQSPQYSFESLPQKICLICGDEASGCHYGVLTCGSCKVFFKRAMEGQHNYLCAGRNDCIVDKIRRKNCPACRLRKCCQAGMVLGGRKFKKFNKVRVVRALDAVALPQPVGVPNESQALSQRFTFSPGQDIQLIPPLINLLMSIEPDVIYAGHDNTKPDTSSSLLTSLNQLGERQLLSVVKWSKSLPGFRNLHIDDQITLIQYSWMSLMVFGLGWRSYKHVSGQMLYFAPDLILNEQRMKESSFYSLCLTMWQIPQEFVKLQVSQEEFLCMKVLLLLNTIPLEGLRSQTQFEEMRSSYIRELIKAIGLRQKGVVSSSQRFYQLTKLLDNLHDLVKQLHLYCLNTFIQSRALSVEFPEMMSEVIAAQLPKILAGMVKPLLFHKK
Estrogen receptor (Homo sapiens), sequence (P03372 whole entry, looked up): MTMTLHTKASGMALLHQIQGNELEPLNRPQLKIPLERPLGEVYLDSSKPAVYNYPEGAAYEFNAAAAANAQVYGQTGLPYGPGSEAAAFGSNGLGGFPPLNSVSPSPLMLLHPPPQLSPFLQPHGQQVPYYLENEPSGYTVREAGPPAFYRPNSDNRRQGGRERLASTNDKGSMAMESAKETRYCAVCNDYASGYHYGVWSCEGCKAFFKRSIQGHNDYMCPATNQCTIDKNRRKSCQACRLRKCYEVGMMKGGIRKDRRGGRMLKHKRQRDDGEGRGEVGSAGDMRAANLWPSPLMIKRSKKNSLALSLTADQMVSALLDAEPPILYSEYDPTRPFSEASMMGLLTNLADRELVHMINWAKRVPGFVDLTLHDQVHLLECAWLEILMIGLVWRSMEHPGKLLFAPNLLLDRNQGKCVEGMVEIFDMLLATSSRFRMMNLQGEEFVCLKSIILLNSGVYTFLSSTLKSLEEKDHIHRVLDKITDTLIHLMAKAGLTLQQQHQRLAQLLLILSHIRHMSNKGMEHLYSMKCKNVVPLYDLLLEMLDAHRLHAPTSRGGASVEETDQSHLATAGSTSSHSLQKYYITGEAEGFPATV

On to `CC(=O)c1ccc[nH]1`, for which the Potency entry in assay [1], in [2], in assay [3], in assay [4], in assay [5] and in [6] was “inactive” in each case. Further, the Potency entry in [7], in assay [8], in [9], in assay [10], in assay [11] and in assay [12] was “inactive” each time. Besides, the Potency result in [13], in [14], in [16] and in assay [17] was “inactive” in each case. Also, the molecule was classed as inactive in assay [15] and in assay [18].

In the case of `O=S(=O)(Cl)c1c(Cl)cccc1Cl`, the Potency result in assay [1], in assay [2], in assay [3], in assay [4], in assay [5] and in assay [6] was “inactive” in each case. Also, the Potency result in assay [8], in assay [9], in [10], in assay [11], in [12] and in [13] was “inactive” in each case. Also, the Potency result in assay [14], in [16] and in assay [17] was “inactive” in each case. Besides, the molecule was called inactive in assay [15] and in [18].

For the molecule `CCCCOC(=O)CCCCC(=O)OCCCC`, the Potency result in assay [1], in assay [2], in assay [3], in assay [19], in assay [4] and in assay [6] was “inactive” each time. Further, the Potency entry in assay [8], in assay [10], in assay [11], in [12], in [13] and in assay [14] was “inactive” each time. Besides, the Potency result in [16] and in assay [17] was “inactive” in each case. Moreover, the molecule was classed as inactive in [15] and in assay [18].

In the case of `CNS(=O)(=O)c1cc(C(=O)N2CCC(CCN3C4CCC3CC(n3c(C)nc5ccccc53)C4)(c3cccc(F)c3)CC2)c(Cl)cc1F` (stereo not given), the Potency entry in assay [1], in assay [5], in [8], in assay [10], in assay [11] and in assay [16] was “inactive” throughout. The Potency is 5.45 µM (active) in assay [4], 7.7 µM (active) in assay [6], 24.3 µM (active) in assay [13] and 5.45 µM (active) in assay [14].

With `O=C(O)CCS`, the Potency result in assay [1], in assay [19], in assay [4], in assay [6], in [8] and in assay [9] was “inactive” each time. The Potency result in assay [10], in assay [11], in assay [12], in [13], in assay [16] and in assay [17] was “inactive” in each case. In addition, the call in assay [15] and in assay [18] was inactive.

As for `CC(=O)OCCC(C)CC(C)(C)C` (stereo not given), the Potency result in assay [1], in assay [19], in assay [4], in assay [7], in [8] and in [10] was “inactive” throughout. The Potency entry in assay [11], in [13], in assay [16] and in assay [17] was “inactive” throughout.

As to `COc1ccc2nc(S(=O)Cc3ncc(C)c(OC)c3C)[nH]c2c1` (stereo not given), the Potency entry in assay [1], in assay [19], in assay [4], in assay [8], in assay [9] and in [11] was “inactive” in each case. In addition, the Potency entry in [17] was “inactive”. In assay [10], the Potency is 48 µM (active) and inactive. The molecule was called inactive in assay [15] and in assay [18].

As for `COc1ccc(/C=C/C(=O)c2ccc(OC)cc2OC)cc1`, the Potency entry in assay [1], in assay [19], in assay [6], in [8], in [9] and in [10] was “inactive” each time. Further, the Potency result in assay [11], in [16] and in [17] was “inactive” each time. The molecule was called inactive in assay [15] and in assay [18].

For `N[C@@H](Cc1cc(I)c(O)c(I)c1)C(=O)O`, the Potency result in assay [1], in assay [4], in [6], in assay [8], in [9] and in assay [10] was “inactive” throughout. The Potency entry in assay [11], in assay [12], in [13], in [14], in assay [16] and in assay [17] was “inactive” throughout. The outcome in assay [15] and in assay [18] was inactive.
